# Source: PubChem
# Shown are actives, neighbours in structure and some others; about 4% of the full set was active somewhere.
# CSC inhib = cancer stem cell inhibition; inhibition, % at 7.5 µM; AID 2717; hit rate 1.1% among 300,000; cancer stem cell-like cells viability, luminescence; in the data active means inhibition above about 75%; inconclusive means no clear call, values can overlap the other calls; tested in HMLE shEcad cells
# Shn3 inh set2 = Schnurri-3 reporter inhibition in Clone20 osteoblasts | Clone20 osteoblast Shn3 3'UTR firefly luciferase, 24 h | inhibition, % at 12.5 µM | hit rate 0.52% among 360,000 | AID 588674;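 active means mean inhibition of at least 75% with every replicate also reaching 75%; inconclusive means mean inhibition at least 75% but some replicate below; inactive means mean inhibition below 75%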;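 further: 0% = median of neutral control wells and 100% = pilot-screen positive control compound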
# PAX8 reporter = lowers PAX8-driven luciferase in RMG-I cells. RMG-I TPO-luciferase reporter, SteadyGlo, 24 h. hit rate 1.2% among 360,000. inhibition, % at 12.6 µM;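 active means mean replicate inhibition at least 60% with every replicate also reaching 60%; inconclusive means only one of the two criteria is met; inactive means mean below 60% and not all replicates reaching 60%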;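 further: luciferase light reporting Pax8 driven TPO promoter activity; plate controls were median of neutral control wells for no effect and mitoxantrone controls for full effect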
# Mdm2-MdmX inh = inhibitors of human Mdm2/MdmX interaction. inhibition, % at 8 µM. SaOS-2 split-luciferase Mdm2/MdmX complementation, luminescence. AID 485346. hit rate 3% among 330,000;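 active means inhibition of at least 50% at 8 µM in the primary screen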
# Target sequence (O15151 whole entry, looked up): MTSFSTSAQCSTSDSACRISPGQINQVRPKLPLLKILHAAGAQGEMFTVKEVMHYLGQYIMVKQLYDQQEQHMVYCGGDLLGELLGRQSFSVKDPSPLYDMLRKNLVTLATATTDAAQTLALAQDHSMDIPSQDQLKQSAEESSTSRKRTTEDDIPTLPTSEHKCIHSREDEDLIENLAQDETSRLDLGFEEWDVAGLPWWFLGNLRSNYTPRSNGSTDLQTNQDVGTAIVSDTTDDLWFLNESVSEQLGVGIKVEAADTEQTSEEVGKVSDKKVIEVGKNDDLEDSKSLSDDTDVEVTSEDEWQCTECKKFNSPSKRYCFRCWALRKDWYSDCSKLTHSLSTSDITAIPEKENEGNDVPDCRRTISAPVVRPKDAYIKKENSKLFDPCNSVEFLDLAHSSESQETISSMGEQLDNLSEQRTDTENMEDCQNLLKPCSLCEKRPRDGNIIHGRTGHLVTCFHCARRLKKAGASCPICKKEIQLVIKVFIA
# Target sequence (Q00987 whole entry, looked up): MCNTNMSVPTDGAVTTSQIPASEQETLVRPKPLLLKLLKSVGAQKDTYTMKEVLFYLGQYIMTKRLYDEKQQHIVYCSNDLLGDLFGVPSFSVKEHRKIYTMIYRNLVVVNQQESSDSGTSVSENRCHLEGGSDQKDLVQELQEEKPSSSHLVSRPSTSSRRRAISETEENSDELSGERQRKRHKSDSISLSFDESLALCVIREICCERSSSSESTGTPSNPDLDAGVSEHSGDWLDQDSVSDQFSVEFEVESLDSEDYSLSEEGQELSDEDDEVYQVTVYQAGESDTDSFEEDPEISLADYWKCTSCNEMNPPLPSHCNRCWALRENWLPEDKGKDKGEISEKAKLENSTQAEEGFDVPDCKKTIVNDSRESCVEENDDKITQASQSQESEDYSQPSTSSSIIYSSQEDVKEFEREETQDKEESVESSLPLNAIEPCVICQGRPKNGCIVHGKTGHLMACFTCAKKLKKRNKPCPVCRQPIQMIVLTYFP
# Gli-Sufu block = antagonists of Gli-Sufu signaling; Sufu-KO-LIGHT fibroblasts, Gli luciferase reporter luminescence; inhibition, % at 5 µM; hit rate 0.74% among 340,000; AID 588413;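 active means inhibition above about 55%, limit read from the data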;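 further: 0% = DMSO-treated cells and 100% = wells with medium but no cells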
# Beta cell apopt = blocks beta cell apoptosis; hit rate 0.8% among 300,000; protection from apoptosis, % (no concentration beside the values); INS-1E cytokine-induced death, ATP luminescence, 48 h; percent of positive-control rescue, neutral wells zero;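 active means Every replicate reaches about 75%, or at least half do and their mean reaches it too, limit read from the data; inconclusive means At least half of replicates reach the limit but their mean does not; inactive means Under half of replicates reach the limit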;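 further: 0% = cytokine-treated negative control wells and 100% = positive control rescue; higher means more ATP so stronger rescue from cytokine killing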
# Mdm2-MdmX conf = confirmation of human Mdm2/MdmX interaction inhibitors; shares compounds with Mdm2-MdmX inh; Mdm2-MdmX binding, luminescent assay; inhibition, % at 8 µM; hit rate 55% among 10,000; in the data active means inhibition above about 40%
# FLuc counter = inhibits full-length luciferase, flagging false Mdm2/MdmX hits | inhibition, % at 8 µM | shares compounds with Mdm2-MdmX inh | SaOS-2 full-length luciferase counterscreen, luminescence | hit rate 77% among 6,200;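 active means mean inhibition at 8 µM reaching about 37%, which flags the compound as non-specific, limit read from the data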;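 further: p53-null SaOS-2 cells with luciferase driven by a doxycycline-inducible promoter; compound on cells about two nights before reading with doxycycline added after day one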
# * = called active by the depositor; ? = inconclusive; nt = not tested or not shown.
SMILES,CSC inhib,Shn3 inh set2,PAX8 reporter,Mdm2-MdmX inh,Gli-Sufu block,Beta cell apopt,Mdm2-MdmX conf,FLuc counter
CCOc1cc(N2CCOCC2)c(OCC)cc1NC(=O)c1cc(-c2ccco2)nc2ccccc12,12,92*,nt,70*,23,16,66*,72*
Cn1c(/C(C#N)=C(\O)c2ccc([N+](=O)[O-])cc2)nc2ccccc21,-8,6,-12,86*,-12,-1,27,nt
CCOc1cc(/C=N/NC(=O)Cc2ccc(C(F)(F)F)cc2[N+](=O)[O-])c(Br)cc1OC,34,23,8,77*,-7,17,55*,31
OCCN1CCN(C2Cc3cc(Cl)ccc3Sc3ccc(Cl)cc32)CC1 (stereo not drawn) (tested in a mixture with another compound),nt,-24,nt,59*,4,101*,30,nt
COc1cc(C=CC(=O)c2ccccc2)cc(OC)c1OC,nt,-4,22,nt,nt,nt,nt,nt
CCOCCCNC(=O)C(NC(=O)c1ccc(NC(C)=O)cc1)c1ccc(Cl)cc1 (stereo not drawn),-13,5,26,-38,4,-8,nt,nt
C#CCN(C[C@@H]1[C@@H](OC(=O)NCc2ccccc2F)[C@@H](OC(=O)NCc2ccccc2F)Cn2c(=O)n(CCCCCC)c(=O)n21)S(=O)(=O)c1ccc(C)cc1,nt,19,19,nt,nt,nt,nt,nt
CCOC(=O)C(CC)(CC)C(=O)/C=C/c1ccc(Br)cc1,nt,31,nt,71*,0,22,39,66*
O=C(Nc1ccccc1)N1CC(=O)N2[C@H](CO)[C@H](c3ccc(C#CC4CC4)cc3)[C@H]2C1,nt,nt,11,nt,nt,nt,nt,nt
C[C@H](CO)N1C[C@H](C)[C@H](CN(C)Cc2ccccc2)Oc2ccc(NC(=O)CCCN(C)C)cc2C1=O,nt,nt,-6,nt,nt,nt,nt,nt
COc1cccc(-c2cc(=O)c3cc(NC(=O)c4ccccc4)ccc3[nH]2)c1,61,11,52,59*,21,17,58*,42*
COc1ccccc1-c1cc(C(=O)N/N=C\c2cnn(C)c2C)c2ccccc2n1,-10,23,-9,-24,-4,7,nt,nt
COc1ccc(N(C)C(=O)c2cc3c(s2)-c2ccc(Cl)cc2S(=O)(=O)C3)c(OC)c1,1,62,35,56*,1,18,19,nt
N=c1sc2ccccc2n1-c1ccccc1,-19,7,nt,79*,-2,-1,62*,57*
COc1ccc(CNC(=O)Cn2ncn3c(cc4ccccc43)c2=O)cc1,-6,10,21,67*,-8,-4,11,nt
O=C1N(c2ccccc2C(F)(F)F)O[C@]1(c1ccccc1)C1CCCC1,5,-3,?,79*,-18,0,53*,50*
CCOc1ccc(-n2nnnc2SCC(=O)c2ccccc2)cc1,21,-4,nt,68*,9,-9,15,nt
Cc1c(Cl)cccc1N=C1SCCN1C(=O)CN1C(=O)NC2(CCCC2)C1=O,-4,-20,23,78*,0,-9,45*,69*
C[C@@H]1CN([C@H](C)CO)C(=O)CCCn2cc(nn2)CO[C@@H]1CN(C)C(=O)C1CC1,nt,nt,-3,nt,nt,nt,nt,nt
COc1cc([C@@H]2c3cc4c(cc3[C@@H](O)[C@@H](CO)[C@@H]2CO)OCO4)cc(OC)c1O[Si](C)(C)C(C)(C)C,58,nt,nt,53*,nt,-7,4,nt
CN1C(=O)c2cc(NC(=O)C3CCOCC3)ccc2OC[C@@H]2O[C@@H](CC(=O)O)CC[C@H]21,nt,nt,-5,nt,nt,nt,nt,nt
COCCN(C(=O)COC(=O)/C=C/c1ccc(OC)c(OC)c1)c1c(N)n(Cc2ccccc2)c(=O)[nH]c1=O,nt,-34,-10,-9,-7,3,nt,nt
COCCn1c(SCC(=O)Nc2ccc(OC)cc2)nc2c(oc3ccccc32)c1=O,-5,nt,nt,99*,nt,0,15,nt
C[C@H]1CN([C@@H](C)CO)C(=O)c2cccc(NS(=O)(=O)c3cn(C)cn3)c2O[C@@H]1CN(C)Cc1ccncc1,nt,nt,9,nt,nt,nt,nt,nt
C[C@@H]1CN([C@@H](C)CO)C(=O)c2cc(NS(=O)(=O)c3ccc(Cl)cc3)ccc2O[C@H]1CN(C)Cc1ccc2c(c1)OCO2,nt,nt,-2,nt,nt,nt,nt,nt
SMILES,CSC inhib,Shn3 inh set2,PAX8 reporter,Mdm2-MdmX inh,Gli-Sufu block,Beta cell apopt,Mdm2-MdmX conf,FLuc counter
CC(C)C(=O)NNC(=O)c1ccccn1,-14,6,-15,7,3,0,nt,nt
O=[N+]([O-])c1cc(CN2CCN(c3ccccc3)CC2)c(O)c2ncccc12,-5,90*,43,75*,80*,95*,79*,42*
COC(=O)C[C@@H]1C[C@@H]2c3cc(NS(C)(=O)=O)ccc3O[C@@H]2[C@H](CO)O1,nt,nt,2,nt,nt,nt,nt,nt
O=C(COc1ccc(Cl)cc1)Nc1ccccc1C(=O)NCc1ccco1,23,18,nt,73*,4,-2,-19,nt
O=C(CSc1ccc2c(c1)OCCO2)Nc1ccc(Br)cn1,nt,-1,7,64*,-11,-5,19,nt
COc1ccc(C(=O)Cn2c(C(=O)/C=C/c3ccccc3)nc3ccccc32)cc1,49,102*,nt,72*,13,21,46*,61*
O=[N+]([O-])c1ccc(N2CCCCC2)s1,-6,-6,13,-4,-4,-4,nt,nt
Cc1ccc(S(=O)(=O)N[C@@H]2C=C[C@H](CC(=O)O)O[C@H]2CO)cc1,nt,nt,-9,nt,nt,nt,nt,nt
O=C(c1cc(COc2cccc3cccnc23)on1)N1CCC[C@H]1CO,nt,14,-12,nt,nt,nt,nt,nt
CC[C@@H](C)[C@H](NC(=O)OC(C)(C)C)c1nnc(S(=O)(=O)Cc2cc(C)ccc2C)o1,66,?,nt,82*,1,-1,66*,3
CC(=O)Nc1ccc(Oc2sc(C(=O)c3ccccc3)c(N)c2C#N)cc1,35,15,nt,61*,16,-37,29,78*
CN1N=C(C(=O)NC2CCCc3c2cnn3-c2ccc(F)cc2F)CCC1=O (stereo not drawn),1,5,12,-6,9,2,nt,nt
CCOC(=O)C1=C(C)Nc2ccccc2N=C1NC(=O)c1oc2ccccc2c1COC,16,4,65*,59*,23,-17,50*,77*
O=C(N[C@H]1CC[C@@H](CCNS(=O)(=O)c2ccc(Cl)cc2)O[C@@H]1CO)c1cccc(F)c1,nt,nt,15,nt,nt,nt,nt,nt
COc1ccc(CN(C)C[C@H]2OCCCC[C@H](C)Oc3ccc(N(C)C)cc3C(=O)N([C@H](C)CO)C[C@@H]2C)cc1,nt,nt,-3,nt,nt,nt,nt,nt
COc1cc2c(cc1NC(=O)c1ccccc1-c1ccccc1C(=O)O)-c1ccccc1C2,nt,-12,20,nt,nt,nt,nt,nt
C[C@H]1CN([C@@H](C)CO)C(=O)Cc2cc(NS(=O)(=O)c3cccs3)ccc2O[C@@H]1CN(C)C(=O)Nc1ccc(F)cc1,nt,nt,-4,nt,nt,nt,nt,nt
CC(C)(C)Nc1nc(N2CCCC2)nc(N2CCCC2)n1,21,71,nt,55*,-42,38,37,nt
